The campaign covered roughly 17,000 compounds. About 1,100 (6.5%) were called active.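 The calls were made as follows: active = z-score of -3 or lower, meaning strong loss of probe binding signal; inactive = the rest.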 Shown is part of a subset that was picked to be rich in actives.
target: Insulin-degrading enzyme (Homo sapiens) (UniProt P14735); test: exo-site inhibitors of human IDE, primary screen, biochemical, fluorescence anisotropy, probe displacement (AID 1259349); settings: purified IDE, FL-6b probe fluorescence polarization; at 20 µM; stronger effect = lower value;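 also: His-tagged human IDE residues 42-1019 made in E. coli with 30 nM FL-6b probe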
Sequence (P14735 42-1019 limits assumed): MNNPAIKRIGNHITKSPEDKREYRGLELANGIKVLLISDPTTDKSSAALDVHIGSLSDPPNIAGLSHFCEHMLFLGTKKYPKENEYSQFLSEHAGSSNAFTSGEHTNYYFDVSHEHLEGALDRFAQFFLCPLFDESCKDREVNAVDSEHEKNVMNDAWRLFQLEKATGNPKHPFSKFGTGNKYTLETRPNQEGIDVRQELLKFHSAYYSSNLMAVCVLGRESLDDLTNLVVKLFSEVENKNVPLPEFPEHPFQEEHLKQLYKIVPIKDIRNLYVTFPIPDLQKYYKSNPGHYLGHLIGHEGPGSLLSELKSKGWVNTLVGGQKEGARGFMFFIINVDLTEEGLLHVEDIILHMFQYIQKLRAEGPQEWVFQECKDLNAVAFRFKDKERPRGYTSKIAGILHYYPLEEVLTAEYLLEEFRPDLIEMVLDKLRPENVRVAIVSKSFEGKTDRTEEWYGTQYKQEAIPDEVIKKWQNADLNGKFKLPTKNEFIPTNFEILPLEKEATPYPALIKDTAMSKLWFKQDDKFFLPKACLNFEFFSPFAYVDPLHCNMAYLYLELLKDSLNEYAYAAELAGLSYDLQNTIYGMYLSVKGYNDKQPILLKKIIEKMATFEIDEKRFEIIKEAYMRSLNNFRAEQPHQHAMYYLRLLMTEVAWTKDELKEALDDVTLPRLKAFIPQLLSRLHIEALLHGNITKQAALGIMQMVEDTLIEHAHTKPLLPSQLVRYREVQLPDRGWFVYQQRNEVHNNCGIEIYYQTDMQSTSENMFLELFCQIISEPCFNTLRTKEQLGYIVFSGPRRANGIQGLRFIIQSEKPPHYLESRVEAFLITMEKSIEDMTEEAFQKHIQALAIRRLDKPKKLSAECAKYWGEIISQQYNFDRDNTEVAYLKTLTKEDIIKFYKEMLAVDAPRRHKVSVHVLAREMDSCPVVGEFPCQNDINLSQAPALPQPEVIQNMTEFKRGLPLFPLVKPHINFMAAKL

z-score, inactive:
CCS(=O)(=O)Nc1ccc2c(c1)C(=O)N(C)[C@H]1CC[C@H](CC(=O)N[C@@H]3CCN(Cc4ccccc4)C3)O[C@H]1CO2 -0.74
CNC[C@@H]1OCCCC[C@H](C)Oc2ccc(NC(=O)Nc3ccc(OC)cc3)cc2C(=O)N([C@H](C)CO)C[C@@H]1C 1.03
O=S(=O)(Cc1ccccc1)N1CCCCN2[C@H](CO)[C@@H](c3ccc(-c4cncnc4)cc3)[C@H]2C1 1.15
COc1ccc(CN2CCCCN3[C@H](C2)[C@H](c2ccc(-c4ccc(OC)cc4)cc2)[C@@H]3CO)cc1 3.61
CCCC#Cc1ccc([C@@H]2[C@@H](CO)N3C(=O)CN(C(=O)c4ccncc4)C[C@@H]23)cc1 1.2
N#Cc1ccc(-c2ccc([C@H]3[C@H](CO)N4C(=O)CN(C(=O)Cc5ccccc5)C[C@@H]34)cc2)cc1 1.44
COc1ccc(C#Cc2ccc([C@H]3[C@H]4CN(C(=O)c5cccnc5)CC(=O)N4[C@H]3CO)cc2)cc1 -0.5
CO[C@@H]1CC[C@@H]2CCOc3ccc(C#N)cc3C(=O)N(C)[C@H](C)C(=O)N(C)C[C@@H]1O2 2.26
CC(C)NC(=O)N1CCCCN2[C@H](CO)[C@@H](c3ccc(Br)cc3)[C@H]2C1 2.67
CO[C@H]1CN(C)C(=O)c2cc(NC(=O)NC(C)C)ccc2OC[C@H](C)N(C(=O)CN(C)C)C[C@H]1C -0.369
O=C(c1cccc(F)c1)N1CCCCN2[C@H](CO)[C@H](c3ccc(C#CC4(O)CCCC4)cc3)[C@H]2C1 0.958
COc1ccc2c3c([nH]c2c1)[C@H](CO)N(C(=O)Nc1ccc(F)cc1)CC31CCN(CC2CCOCC2)CC1 -0.0173
COc1ccc(CN(C)C[C@@H]2Oc3ccc(NC(=O)Nc4ccc5c(c4)OCO5)cc3CC(=O)N([C@H](C)CO)C[C@H]2C)cc1 1.72
COc1ccc(-c2ccccc2[C@H]2[C@@H](CO)N(C(=O)c3cccnc3)[C@H]2C#N)cc1 0.00658
O=C(c1cccc(F)c1)N1CC(=O)N2[C@H](C1)[C@@H](c1ccc(C#Cc3ccc(F)cc3)cc1)[C@@H]2CO 2.4
COc1ccc2c3c([nH]c2c1)[C@H](CO)N(C(C)=O)CC31CN(S(=O)(=O)c2cccs2)C1 0.716
CCNC(=O)c1cc2c(c(-c3cccc(-c4cncnc4)c3)n1)[C@H](CCO)N(C(C)=O)C2 -0.344
CO[C@@H]1CN(C)C(=O)c2ccc(NS(=O)(=O)c3c(C)noc3C)cc2OC[C@H](C)NC[C@@H]1C 1.77
CCCNC(=O)N1[C@H](C#N)[C@@H](c2ccc(C3=CCCC3)cc2)[C@H]1CO 0.0932
CN(C)CC#Cc1ccc([C@H]2[C@H]3CN(S(=O)(=O)c4ccccc4F)CCCCN3[C@H]2CO)cc1 1.11
CCCNC(=O)N1CC(=O)N2[C@H](CO)[C@@H](c3ccc(-c4ccc(F)cc4)cc3)[C@H]2C1 -0.254
CC(=O)N1CCCCN2[C@H](C1)[C@@H](c1ccc(-c3ccc(F)cc3)cc1)[C@@H]2CO 0.352
C[C@H](CO)N1C[C@H](C)[C@H](CN(C)C(=O)Nc2cccc(Cl)c2Cl)OCc2ccccc2-c2ccccc2C1=O -1.18
O=C(C1CCCC1)N1CC(=O)N2[C@H](CO)[C@H](c3ccc(Br)cc3)[C@@H]2C1 1.85
C[C@H]1CN([C@@H](C)CO)C(=O)CCCn2nncc2CO[C@H]1CN(C)S(=O)(=O)c1ccccc1C#N -0.585
COc1ccc2c3c([nH]c2c1)[C@H](CO)N(Cc1nccs1)CC31CCN(Cc2cccnc2)CC1 -0.878
Cc1noc(C)c1S(=O)(=O)Nc1ccc2c(c1)C(=O)N([C@@H](C)CO)C[C@@H](C)[C@H](CN(C)C(=O)Nc1cccc3ccccc13)OCCCC[C@H](C)O2 0.278
CCC(=O)N1CCCCN2[C@H](CO)[C@@H](c3ccc(-c4cccnc4)cc3)[C@H]2C1 0.698
N#C[C@H]1[C@H](c2ccccc2)[C@@H](CO)N1C(=O)c1cccnc1 1.75
O=C(C1CCCCC1)N1CC(=O)N2[C@H](CO)[C@H](c3ccc(-c4ccccc4F)cc3)[C@H]2C1 -2.1
O=C(C1CCC1)N1CC(=O)N2[C@H](CO)[C@H](c3ccc(C#CCc4ccccc4)cc3)[C@@H]2C1 -2.52
CCC(=O)N1CCCCN2[C@H](C1)[C@@H](c1ccc(-c3ccc(F)cc3)cc1)[C@@H]2CO 1.91
CC(C)C#Cc1ccc([C@H]2[C@H](CO)N3CCCCN(C(=O)NC(C)C)C[C@@H]23)cc1 0.103
COCC(=O)N1CCCCN2[C@H](C1)[C@@H](c1ccc(-c3ccccc3)cc1)[C@@H]2CO 1.64

z-score, active:
COc1ccc2c3c([nH]c2c1)[C@H](CO)N(Cc1ccccc1Cl)CC31CN(C(=O)C2CC2)C1 -4.06
Cc1cccc(-c2ccc([C@H]3[C@H](CO)N4CCCCN(S(=O)(=O)c5cn(C)cn5)C[C@@H]34)cc2)c1 -4.09
Cc1ccccc1-c1ccc([C@H]2[C@@H](CO)N3C(=O)CN(C(=O)c4cccnc4)C[C@@H]23)cc1 -8.42
O=C(c1cnccn1)N1CC(=O)N2[C@H](C1)[C@H](c1ccc(/C=C/c3ccccc3)cc1)[C@@H]2CO -7.53
O=C(CN1CCOCC1)N1CCCCN2[C@@H](CO)[C@H](c3ccc(/C=C/c4ccccc4)cc3)[C@@H]2C1 -4.3
Cc1cccc(-c2ccc([C@@H]3[C@H](CO)N4CCCCN(Cc5ccncc5)C[C@@H]34)cc2)c1 -5.19
CCS(=O)(=O)N1CCCCN2[C@@H](CO)[C@@H](c3ccc(-c4ccccc4)cc3)[C@@H]2C1 -3.06
Cc1ccccc1-c1ccc([C@H]2[C@@H](CO)N3C(=O)CN(C(=O)c4ccncc4)C[C@H]23)cc1 -10
O=C(C1CCCCC1)N1CC(=O)N2[C@H](CO)[C@@H](c3ccc(-c4ccccc4F)cc3)[C@@H]2C1 -3.81
